Results: the supplement of paper PMC9694430

How the values were obtained:
Test in all cases: thermal shift delta Tm vs DMSO control; higher = stronger stabilization (binding)
Settings in all cases: 12.5 µM; protein concentration 2 µM
[1] = system: LOC_OS04G57630-cb004
Procedure, shortened: (§1)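 Compounds dissolved in DMSO were added to purified rice kinase domain constructs, which had been expressed in E. coli, for differential scanning fluorimetry. Each well held 19.5 μl of 2 μM kinase in 100 mM potassium phosphate pH 7.5, 150 mM NaCl, 10% glycerol and 5 × SYPRO Orange. Fluorescence was followed from 25°C to 95°C at a rate of 0.05°C/s. Shifts in Boltzmann-fitted melting temperature are triplicate means relative to DMSO-only protein.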

[2] = system: LOC_OS05G07850-cb002
Procedure, shortened: as §1

[3] = system: LOC_OS05G16824-cb004
Procedure, shortened: as §1

[4] = system: LOC_OS05G28520-cb001
Procedure, shortened: as §1

[5] = system: LOC_OS05G30820-cb001
Procedure, shortened: as §1

[6] = system: LOC_OS05G43570-cb004
Procedure, shortened: as §1

[7] = system: LOC_OS06G16330-cb003
Chain of LOC_OS06G16330-cb003 (as listed by the source): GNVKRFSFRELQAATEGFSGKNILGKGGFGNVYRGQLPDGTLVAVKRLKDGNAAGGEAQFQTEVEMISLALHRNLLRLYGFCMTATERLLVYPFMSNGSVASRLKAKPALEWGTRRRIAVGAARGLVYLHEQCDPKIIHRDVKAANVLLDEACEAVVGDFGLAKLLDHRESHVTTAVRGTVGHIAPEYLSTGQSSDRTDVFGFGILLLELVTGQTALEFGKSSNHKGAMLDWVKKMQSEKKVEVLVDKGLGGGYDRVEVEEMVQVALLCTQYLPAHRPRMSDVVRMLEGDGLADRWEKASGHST
Procedure, shortened: as §1

[8] = system: T1, LOC_OS06G22820-cb001
T1 sequence (whole entry): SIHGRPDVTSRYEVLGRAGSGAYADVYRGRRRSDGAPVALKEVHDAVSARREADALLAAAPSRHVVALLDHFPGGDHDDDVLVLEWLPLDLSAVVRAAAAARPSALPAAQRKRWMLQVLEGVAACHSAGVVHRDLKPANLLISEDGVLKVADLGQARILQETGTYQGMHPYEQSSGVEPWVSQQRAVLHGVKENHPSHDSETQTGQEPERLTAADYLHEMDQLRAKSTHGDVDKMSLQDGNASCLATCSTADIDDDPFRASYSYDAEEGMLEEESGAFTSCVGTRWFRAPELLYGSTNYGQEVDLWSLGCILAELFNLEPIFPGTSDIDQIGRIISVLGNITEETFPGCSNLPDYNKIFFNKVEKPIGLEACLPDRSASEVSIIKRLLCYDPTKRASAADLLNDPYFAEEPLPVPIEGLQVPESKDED
Procedure, shortened: as §1

[9] = system: LOC_OS07G06570-cb004
Procedure, shortened: as §1

[10] = system: LOC_OS07G07230-cb001
Procedure, shortened: as §1

| Structure (SMILES) | thermal shift delta Tm [1] [°C] | thermal shift delta Tm [2] [°C] | thermal shift delta Tm [3] [°C] | thermal shift delta Tm [4] [°C] | thermal shift delta Tm [5] [°C] | thermal shift delta Tm [6] [°C] | thermal shift delta Tm [7] [°C] | thermal shift delta Tm [8] [°C] | thermal shift delta Tm [9] [°C] | thermal shift delta Tm [10] [°C] |
| --- | --- | --- | --- | --- | --- | --- | --- | --- | --- | --- |
| CC(C)(C)c1cnc(CSc2cnc(NC(=O)C3CCNCC3)s2)o1 | -0.47 | 0.35 | -1.08 | 0.48 | 0.47 | 0.31 | 0.18 | 2.84 | 0.7 | -0.01 |
| COc1cc2/c(=N/c3ccc(Br)cc3F)nc[nH]c2cc1OCC1CCN(C)CC1 [Vandetanib (ZD6474)] | 2.9 | 9.77 | 2.5 | 0.62 | 0.52 | -0.25 | 9.59 | 1.8 | 4.17 | 0.94 |
| CCOc1ccn(-c2ccc(F)cc2)c(=O)c1C(=O)Nc1ccc(Oc2ccnc(N)c2Cl)c(F)c1 | 0.68 | 11.6 | 1.29 | 0.56 | 0.42 | 1.2 | 4.26 | 0.43 | 0.64 | 0.01 |
| O=c1c(-c2ccc(O)cc2)coc2cc(O)cc(O)c12 [Genistein] | -1.09 | 5.31 | -0.94 | -0.31 | 0.78 | 0.36 | 0.87 | 0.81 | -0.45 | 0.02 |
| Cc1nc(Nc2cnn(C3CCNCC3)c2)nc2c1N(C)C(=O)c1cc3ccccc3cc1N2C | 0.88 | 6.28 | 3.82 | 0.38 | 0.47 | 0.33 | 1.66 | 0.22 | 0.49 | 0.2 |
| COc1cc(N2CCN(C)CC2)ccc1Nc1ncc2c(n1)N(C)c1ccccc1C(=O)N2 | 0.23 | 3.08 | -1.75 | 0.12 | 0.51 | 0.36 | 1.14 | 0.34 | 0.21 | 0.21 |
| CCc1cnn2c(NCc3ccc[n+]([O-])c3)cc(N3CCCC[C@H]3CCO)nc12 | -0.16 | 2 | -0.11 | 0.17 | 0.37 | 0.19 | -0.11 | 0.41 | 0.51 | 0.3 |
| C=CC(=O)N[C@H]1CCOC[C@H]1Nc1ncc2cc(-c3c(Cl)c(OC)cc(OC)c3Cl)ccc2n1 | 0.02 | 0.63 | – | 0.07 | 0 | -0.08 | -0.57 | 0.4 | 0.52 | 0.76 |
| Cc1c(NC(=O)OC[C@@H]2COCCN2)cn2ncnc(Nc3ccc4c(cnn4Cc4cccc(F)c4)c3)c12 | 0.21 | 0.64 | 0.54 | 0.43 | 0.46 | 0.75 | -0.49 | 0.8 | 0.91 | 0.29 |
| O=c1cc(-c2cccc3c2Sc2ccccc2S3)oc(N2CCOCC2)c1 | -0.22 | 0.85 | 0.1 | 0.74 | 0.44 | 0.13 | -0.34 | 0.79 | 0.35 | -0.3 |
| Cc1nc2c(-c3cnc(N)nc3)nc(N3CCOCC3)nc2n1C(C)C | 0.5 | 2.64 | 0.17 | 0.5 | 0.32 | – | – | – | 1.35 | -0.09 |
| CC(C)(C)c1ccc(S(=O)(=O)/C=C/C#N)cc1 | 0.92 | 0.97 | – | -0.58 | -0.04 | 0.04 | 0.83 | -0.39 | 0.39 | -0.18 |
| Cc1ccc(Nc2cc(N[C@@H]3CCCC[C@@H]3N)nnc2C(N)=O)nc1C | -0.04 | 6.83 | 5.76 | 0.7 | 1.49 | 0.67 | 4.95 | 1.48 | 1.39 | 0.12 |
| CCC[C@H](NC(=O)/C(C#N)=C/c1cccc(Br)n1)c1ccccc1 [Degrasyn (WP1130)] | -2.22 | -0.67 | – | -0.84 | 0.52 | -0.8 | -2.97 | 0.49 | -0.53 | 0.24 |
| COc1cc2ccc(=O)oc2cc1O [Scopoletin] | -0.06 | 0.76 | 2.23 | -0.1 | 0.06 | -0.08 | -0.43 | 0.22 | 1.13 | 0.87 |
| CC(C)n1nc(-c2ccc3oc(N)nc3c2)c2c(N)ncnc21 | 0.37 | 7.34 | -0.35 | 0.63 | 0.45 | 0.24 | 2.84 | 0.75 | 1.22 | 0.29 |
| CCCCCCCCCCCCCCCCn1cc[n+](Cc2ccccc2)c1C | -3.77 | 0.19 | – | -2.62 | -1.41 | -3.26 | -4.53 | -0.65 | -1.18 | -0.82 |
| Cc1cc(O)c2c(c1)C(=O)c1cccc(O)c1C2=O [Chrysophanic Acid] | -0.6 | 1.45 | – | 0.74 | 0.15 | -0.12 | -0.34 | -0.85 | 1.81 | -0.41 |
| Cc1[nH]c(/C=C2\C(=O)Nc3ccccc32)c(C)c1CCC(=O)O [Orantinib (TSU-68, SU6668)] | 0.84 | 9.92 | 0 | 0.62 | 1.03 | 0.68 | – | 0.6 | 1.28 | 0.28 |
